Laboratory results as given in PubChem BioAssay (NCATS).
Records with an inconclusive call do not appear. A number with no mark means an inactive call. Activity calls are given as the source filed them. Calls follow the shape of the dose curve; as a rule, active = well fitted inhibition curve with a large enough effect; inconclusive = small, poorly fitted or top-dose-only effect; inactive = no such curve, though single readings can be large or run the other way.

Assay: qHTS assay for measurement of the activity of small molecule inhibitors on Zika virus induced Caspase-3 activity in human iPSC derived neural progenitor cells (hNPCs) (AID 1224857); also: nearly all actives have a fitted effect of over 65% in size
Settings: hNPCs ZIKV-induced caspase-3/7, Caspase-Glo luminescence, 6 h; series mostly up to 45.7 µM; activity change, negative = inhibition: at the top concentration
Excerpt: National Center for Advancing Translational Sciences [NCATS]
Johns Hopkins University School of Medicine
Increase in the Caspase-3 activity indicates an activation of apoptosis cell death pathway caused by Zika virus infection in certain types of neuronal cells including human neural progenitor cells (hNPCs), astrocytes, and astrocytoma cell line (SNB-19). This cell-based caspase-3 activity assay measures the increased caspase-3 activity in the human iPSC derived neural progenitor cells (hNPCs) after a 6-hour Zika virus infection with a luminescence readout. A decrease in the luminescence signal in this assay by small molecule treatment indicates an inhibitory effect of that small molecule on the Zika virus induced caspase-3 activity that may correlate with its effect on reduction of Zika virus caused cell death.
The medium for hNPCs consists of DMEM/F12, N2 supplement (ThermoFisher, Cat.# 17502048), NEAA (ThermoFisher, Cat. # 11140050), 2 ug/ml heparin, 2 uM cyclopamine, and B27 (ThermoFisher, Cat. # 17504044). A Caspase-Glo 3/7 assay kit (catalog number G8092; Promega, Madison, WI) was used to detect caspase-3 activity induced by Zika virus infection in human cells. The reagent mixture was reconstituted as described in the protocol from the manufacturer. Polystyrene tissue culture treated and PDL coated white plates were obtained from Greiner Bio-One (Monroe, NC). Cells were seeded in 384- or 1536-well assay plates and cultured at 37 C with 5% CO2 for 16 to 20 hours. The typical cell seeding density in the 1536-well plate assay is 350 cells/well in 3 ul medium for hNPCs in tissue culture treated plates. Compounds were added to cells and incubated for one hour before addition of ZIKV solution to cells (2 FFU/cell). After incubation at 37 C with 5% CO2 for 6 hours, the reagent mixture of Caspase-Glo 3/7 assay kit was added to each well, followed by incubation at room temperature for 30 minutes. The luminescence intensity of the assay plates was measured using a ViewLux plate reader (PerkinElmer). Data were normalized by using the cell-containing wells without ZIKV as a negative control (0% induction of caspase 3/7 activity) and wells containing ZIKV infected cells (Caspase-3 activity induced) as a positive control (100% induction of caspase 3 activity). The percentage inhibitions of the increased Caspase-3 activity by small molecule inhibitors were then calculated.
Potency is read from the fitted curve at half-maximal effect.

Structure (SMILES)	activity change, negative = inhibition	Potency
CN1C(=O)[C@@H](NC(=O)c2cc3ccccc3[nH]2)N=C(c2ccccc2)c2ccccc21	-13.4%	
O=C1NCN(c2ccccc2)C12CCN(CCCOc1ccc(F)cc1)CC2	21.7%	
COP(=O)(OC)OC=C(Cl)Cl	15.2%	
CC1=C2[C@H]3OC(=O)[C@@H](C)[C@@H]3CC[C@@]2(C)C=CC1=O	-0.0608%	
CC[C@H](O)C(C[C@H](C)N(C)C)(c1ccccc1)c1ccccc1	-8.74% [at 92.8 µM]	
CCC1(c2cccc(O)c2)CCCCN(C)C1 (stereo not given)	-0.577%	
COc1ccc(OC)c(CC(C)N)c1 (stereo not given)	5% [at 92.8 µM]	
CC(C(O)c1ccccc1)N(C)C/C=C/c1ccccc1 (stereo not given)	-10.7%	
CC(C)(O)C(Cl)(Cl)Cl	9.74%	
CC(CC(C#N)(c1ccccc1)c1ccccc1)N(C)C (stereo not given)	10.1% [at 92.8 µM]	
COc1ccc(CN2CCNCC2)c(OC)c1OC	-9.9%	
CCOC(=O)NC(O)C(Cl)(Cl)Cl (stereo not given)	-6.8%	
O=C(N[C@H]1N=C(c2ccccc2F)c2cccc3c2N(CC3)C1=O)c1cc2ccccc2[nH]1	2.95%	
CCN(CC)CCOC(=O)C(C)(c1ccccc1)c1ccccc1	-7.62%	
CC(Cc1ccc2c(c1)OCO2)NO (stereo not given)	-4.25% [at 92.8 µM]	
CCCOC(=O)Cc1ccc(OCC(=O)N(CC)CC)c(OC)c1	-19.9%	
CC(C)[N+](C)(CCC(C(N)=O)(c1ccccc1)c1ccccc1)C(C)C		31.6 µM (active)
CN(C)C(=O)Oc1cc(OC(=O)N(C)C)cc(C(O)CNC(C)(C)C)c1 (stereo not given)	-2.66%	
CN(C)CCc1c[nH]c2ccccc12	35.7% [at 178 µM]	
C[C@@H]1CN(C2CCC(C#N)(c3ccc(F)cc3)CC2)CC[C@]1(C(=O)O)c1ccccc1 (stereo not given in full)	0.819%	

Structure (SMILES)	activity change, negative = inhibition	Potency
c1cc2c(c(N3CCNCC3)c1)OCCO2	-1.03%	
CCN(CC)Cc1nccn1-c1ccc([N+](=O)[O-])cc1C(=O)c1ccccc1Cl	-11.1%	
C[C@H]1CNCCc2ccc(Cl)cc21	-4.41%	
C[C@]12Cc3nonc3C[C@@H]1CC[C@@H]1[C@@H]2CC[C@@]2(C)[C@H]1CC[C@]2(C)O	53.8%	
ClCc1cccc(Cl)c1	0.0694%	
Cc1nc2ccccc2c(=O)n1-c1ccccc1Cl	8.15% [at 92.8 µM]	
NC1(c2ccccc2)CCCCC1	5.08% [at 92.8 µM]	
Clc1ccc(CO/N=C(\Cn2ccnc2)c2ccc(Cl)cc2Cl)c(Cl)c1	65.6%	
CCC1(CC)C(=O)NC(=O)NC1=O	-2.81%	
Nc1ccc(N)cc1	-22.6%	
CC(CC(C(N)=O)(c1ccccc1)c1ccccc1)N(C)C (stereo not given)	26.9%	
CN1C[C@@H](NS(=O)(=O)N(C)C)C[C@@H]2c3cccc4c3c(cn4C)C[C@H]21	1.06%	
C[C@@H]1CC[C@H]2[C@@H](C)C(=O)O[C@@H]3O[C@@]4(C)CC[C@@H]1[C@]32OO4	23.7%	
Nc1ccc(Cl)cc1C(=O)c1ccccc1F	18.6%	
CNC(C)Cc1ccc2c(c1)OCO2 (stereo not given)	-20.4% [at 92.8 µM]	
O=C1CN2CCOC2(c2ccccc2Cl)c2cc(Cl)ccc2N1 (stereo not given)	20.3%	
C[N+]1(CCC(C(N)=O)(c2ccccc2)c2ccccc2)CCCCC1	-2.85%	
Sc1ccccc1Cl	-5.57%	
Nc1ccccc1C(=O)OCC(O)CO (stereo not given)	-28%	
CN1CCC(N(Cc2ccccc2)c2ccccc2)CC1	-1.5%	
